The list is not random: actives were taken first. Their share in the collection is about 4.7%.
ADAM17 inh – inhibits human ADAM17. P78536. recombinant ADAM17, EDANS/DABCYL FRET peptide cleavage. inhibition, % at 6.95 µM. 0.83% of 370,000 active;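 active = inhibition above the mean of compounds lying between control limits plus 3 SD, set per campaign, cut at about 8.5% in these data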;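 note: 0% = DMSO-only wells as the low control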
proKLK7 act – activators of human kallikrein-7 zymogen; purified proKLK7, EDANS-DABCYL substrate fluorescence; 100% is mature enzyme control, 0% vehicle; activation, % at 7 µM; 0.9% of 370,000 active;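 active = activation above the mean of all tested compounds plus 3 SD, computed per campaign excluding outliers beyond control limits, cut at about 13% in these data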
Target sequence (P49862 whole entry, looked up): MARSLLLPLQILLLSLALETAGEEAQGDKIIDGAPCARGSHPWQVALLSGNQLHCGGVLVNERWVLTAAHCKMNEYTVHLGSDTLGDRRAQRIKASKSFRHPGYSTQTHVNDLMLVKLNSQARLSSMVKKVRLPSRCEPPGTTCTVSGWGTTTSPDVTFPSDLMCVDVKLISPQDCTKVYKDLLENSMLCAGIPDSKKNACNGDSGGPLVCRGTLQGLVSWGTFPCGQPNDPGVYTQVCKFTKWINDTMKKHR
ADAM10 inh – inhibitors of human ADAM10. inhibition, % at 7 µM. O14672. recombinant ADAM10, EDANS/DABCYL FRET peptide cleavage, 3 h. 0.62% of 370,000 active;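 active = inhibition above a per-campaign cutoff equal to the mean of compounds falling between control-based bounds plus 3 SD, cut at about 20% in these data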;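 note: 0% = DMSO wells while the 100% control is not disclosed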
MPTP block – blocks calcium-induced mitochondrial swelling; inhibition, % at 10 µM; isolated mouse mitochondria, Ca2+ swelling absorbance, 30 min; 1.4% of 360,000 active;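 active = inhibition of 50% or more, scaled per plate between neutral and stimulator controls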;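 note: 0% = DMSO wells given calcium and 100% = 1 mM EGTA wells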
DSG3 Ab inh – inhibitors of pemphigus antibody binding to human desmoglein-3; P32926; binding (percent of control), % at 10 µM; DSG3-coupled beads, scFv-anti-DSG3-GFP binding, flow cytometry; hits give low values; 0.48% of 310,000 active;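 active = binding more than 3 SD below its plate's average and above zero; inconclusive = below that plate limit but binding exactly zero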;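 note: hits lower antibody fragment binding to DSG3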
rCAG binder-1 – molecules binding r(CAG) RNA repeats. r(CAG) RNA repeat, TO-PRO-1 dye displacement fluorescence. inhibition, % at 3 µM. 1.3% of 370,000 active. AID 651821;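 active = inhibition above the plate cutoff, the mean of all test compounds on that plate plus 3 SD, cut at about 35% in these data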;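 note: 0% = DMSO alone and 100% = 100 µM mitoxantrone as full dye displacement; higher means more dye released from RNA so lower well fluorescence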
rCAG bind conf – r(CAG) RNA repeat binding, confirmation; TO-PRO-1 dye displacement fluorescence; shares compounds with rCAG binder-1; AID 652065; 70% of 4,300 active; inhibition, % at 3 µM;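 active = inhibition above a per-plate cutoff, the mean inhibition of sample wells plus 3 SD, cut at about 35% in these data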;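 note: loss of TO-PRO-1 fluorescence as compound displaces dye from 1x1 AA loop RNA; 0% = DMSO only wells and 100% = 100 µM mitoxantrone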
dCAG dye counter – counter-screen for rCAG RNA binders: DNA CAG dye complex inhibitors | shares compounds with rCAG binder-1 | d(CAG) DNA oligo TO-PRO-1 dye displacement, fluorescence | inhibition, % at 3 µM | 94% of 4,300 active | AID 652068;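 active = inhibition above its plate's cutoff, the mean test-well inhibition plus 3 SD, cut at about 4.8% in these data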;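 note: 0% = DNA dye mix with DMSO and 100% = 100 µM mitoxantrone; hits displace the dye from DNA and so lower well fluorescence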
dCAG dye DR – DNA CAG dye complex inhibition, dose response counter-screen; shares compounds with rCAG binder-1; IC50, µM; AID 686960; 20% of 250 active; DNA CAG/GTC duplex TO-PRO-1 dye displacement fluorescence; in the data active = IC50 below about 10 µM
dCAG DNA bind – inhibits DNA CAG/GTC TO-PRO-1 complex, rCAG binder counter-screen | IC50, µM | d(CAG) DNA duplex TO-PRO-1 dye displacement, fluorescence | 80% of 30 active | AID 720649 | shares compounds with rCAG binder-1
rCAG binder-2 – r(CAG) repeat RNA binding, TO-PRO-1 displacement | shares compounds with rCAG binder-1 | r(CAG) RNA TO-PRO-1 dye displacement, fluorescence | IC50, µM | 100% of 30 active | AID 720651
An asterisk follows results filed as active; i = inactive; ? = inconclusive; / = not tested or not shown. Unless noted, the rule behind the calls is not given here.

SMILES	ADAM17 inh	proKLK7 act	ADAM10 inh	MPTP block	DSG3 Ab inh	rCAG binder-1	rCAG bind conf	dCAG dye counter	others
O=c1cc(-c2ccccc2)[nH]n1-c1ccccc1	-1	0	-4	2	109	59*	8	3
OC[C@H]1O[C@@](CO)(O[C@H]2O[C@H](CO)[C@@H](O)[C@H](O)[C@H]2O)[C@@H](O[C@H]2O[C@H](CO)[C@@H](O)[C@H](O)[C@H]2O)[C@@H]1O	-2	1	-15	-3	/	0	/	/
CC(C)[C@@H]1NC(=O)[C@H]2C[C@@]3(C)c4ccccc4N[C@H]3N2C1=O	-4	0	-16	/	/	7	/	/
O=C(COc1ccc(Cl)cc1Cl)Nc1ccc(C(=O)Nc2ccccc2C(=O)O)cc1	-1	-1	-2	1	92	50*	86*	74*
Cc1cccc(NC(=S)NNC(=O)c2cc3c(s2)CCC(C)C3)c1C (centres undefined)	-4	2	-12	16	104	37*	35*	12*
CN1C(=O)[C@@]2(O[C@H]3[C@H]4C=C[C@@H]([C@H]5C(=O)N(Cc6ccccc6)C(=O)[C@@H]45)N3C3=C2C(=O)CC3)c2ccccc21	5	0	-2	/	/	6	/	/
Cc1ccc(C(=O)Nc2cccc3[nH]c(C(F)(F)F)nc23)cc1	-3	0	1	3	127	3	/	/
CCOC(=O)COc1ccc(Br)cc1/C=C\c1[nH]c(=O)[nH]c(=O)c1[N+](=O)[O-]	-2	0	-13	-4	99	84*	43*	10*
COc1cc(CNc2cccc3[nH]c(C(F)(F)F)nc23)cc(OC)c1	-4	-1	1	5	100	44*	35*	18*
COc1cccc2c1[C@H](/C=C/c1ccccc1)[C@@H]([C@H](O)CO)OC2	-1	0	2	/	/	2	/	/
O=C(O)c1ccc(N/N=C/c2ccc(-c3cccc(Cl)c3)o2)cc1	-14	0	-18	5	99	63*	50*	16*
CCCN(C)C1CN(Cc2cn(Cc3ccc(C)cc3)nn2)S(=O)(=O)C1 (centres undefined)	-3	0	-6	0	/	0	/	/
Cc1ccc(OS(=O)(=O)c2ccccc2)c(/C=N/N=C2\NC(=O)C(C)S2)c1 (centres undefined)	2	0	6	-1	94	36*	46*	13*
CCn1c(-c2csc(-c3ccc(Cl)cc3)n2)n[nH]c1=S	-2	0	-2	1	99	4	/	/
O=[N+]([O-])c1ccccc1C=Nn1c(-c2cc(-c3ccccc3)n[nH]2)n[nH]c1=S	-3	0	-8	/	/	47*	53*	19*
COc1cc(NS(=O)(=O)c2ccc(NC(=O)COc3ccc(C)cc3C)cc2)nc(OC)n1	3	0	10	1	105	45*	46*	14*
CCCCN1Cc2c(nc3cc(-c4ccco4)[nH]n3c2=O)C1=O	-225	-3	i	1	110	66*	9	2
COC(=O)[C@@]12C[C@@H](CC(=O)NCc3cccc4ccccc34)C(=O)N(Cc3ccccc3)C1=CCC(C)(C)C2	9	0	17	-1	/	6	/	/
COc1cc(CN2c3ccccc3C(=O)CS2(=O)=O)cc(OC)c1	2	0	11	-1	98	47*	15	8.5*
O=C(O)c1cc(S(=O)(=O)N2CCN(C(c3ccccc3)c3ccccc3)CC2)ccc1Cl	0	0	2	0	100	55*	49*	17*
CC(C)(C)NC(=O)C(c1ccc(C#N)cc1)n1c(=O)c(-c2ccco2)nc2ccccc21 (centres undefined)	-57	0	-196	-2	/	37*	24	13*
CC1CCc2c(sc3nc(CN4CCOCC4)nc(NS(=O)(=O)c4cccc([N+](=O)[O-])c4)c23)C1 (centres undefined)	2	0	-10	23	100	62*	71*	28*	dCAG dye DR=i
CCN(CC)S(=O)(=O)c1cc(NS(=O)(=O)c2cccs2)ccc1C	-6	0	-12	1	93	6	/	/
CC(OC(=O)c1ccccc1CCc1ccccc1)C(N)=O (centres undefined)	-2	0	10	0	94	2	/	/
COc1nc(OC)nc(N2CCC(C(=O)N(C)Cc3ccco3)CC2)n1	0	1	-4	/	/	-1	/	/
SMILES	ADAM17 inh	proKLK7 act	ADAM10 inh	MPTP block	DSG3 Ab inh	rCAG binder-1	rCAG bind conf	dCAG dye counter	others
O=C(O)c1cccc(-c2ccc(/C=N/Nc3ccc([N+](=O)[O-])cc3)o2)c1	3	0	8	9	94	59*	49*	15*
CCOC(=O)c1sc(=NC(=O)c2cccs2)n(C)c1C	1	0	0	0	107	-1	/	/
O=C(O)c1ccc(NC(=O)c2cn(-c3ccccc3)nc2-c2cccc(Cl)c2)cc1	0	0	7	0	119	36*	55*	19*
COC(=O)C1=C(C)N(Cc2ccc(C(F)(F)F)cc2)C(=NCc2ccccc2C(F)(F)F)NC1c1ccc(F)cc1 (centres undefined)	0	-1	2	/	/	3	/	/
CCOc1ccc(-c2csc(NC(=O)CSCC(=O)O)n2)c2ccccc12	-5	-1	-10	0	94	63*	70*	25*	dCAG dye DR=i;dCAG DNA bind=5.5*;rCAG binder-2=1.7*
C=CCSc1nnc(NC(=O)c2cccc(S(=O)(=O)N(C)c3ccccc3)c2)s1	-3	0	-8	40	101	48*	44*	14*
CC(=O)Oc1ccc(C(=O)Nc2cccc(C(=O)Nc3ccccc3C(=O)O)c2)cc1	-3	0	-9	0	100	50*	44*	12*
O=C(NCc1ccco1)O[C@H]1CC[C@@]23CCCN2C(=O)CCC[C@H]3C1	-5	/	-8	/	/	/	/	/

High-throughput results (PubChem)
